The source of these data is PubChem BioAssay AID488969 (Vanderbilt High Throughput Screening Facility, 2010).

In all, about 110,000 compounds were measured (“z-score”: median about -0.1, highest 2% from about 2 on). The entries come from a sample that favours the highest values as a whole. The source made the active and inactive calls.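 Rule for the calls: active = z-score in the third read window above 3 or below -3; inactive = the rest.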

Chain of Metabotropic glutamate receptor 8 (Rattus norvegicus) (P70579 whole entry, looked up): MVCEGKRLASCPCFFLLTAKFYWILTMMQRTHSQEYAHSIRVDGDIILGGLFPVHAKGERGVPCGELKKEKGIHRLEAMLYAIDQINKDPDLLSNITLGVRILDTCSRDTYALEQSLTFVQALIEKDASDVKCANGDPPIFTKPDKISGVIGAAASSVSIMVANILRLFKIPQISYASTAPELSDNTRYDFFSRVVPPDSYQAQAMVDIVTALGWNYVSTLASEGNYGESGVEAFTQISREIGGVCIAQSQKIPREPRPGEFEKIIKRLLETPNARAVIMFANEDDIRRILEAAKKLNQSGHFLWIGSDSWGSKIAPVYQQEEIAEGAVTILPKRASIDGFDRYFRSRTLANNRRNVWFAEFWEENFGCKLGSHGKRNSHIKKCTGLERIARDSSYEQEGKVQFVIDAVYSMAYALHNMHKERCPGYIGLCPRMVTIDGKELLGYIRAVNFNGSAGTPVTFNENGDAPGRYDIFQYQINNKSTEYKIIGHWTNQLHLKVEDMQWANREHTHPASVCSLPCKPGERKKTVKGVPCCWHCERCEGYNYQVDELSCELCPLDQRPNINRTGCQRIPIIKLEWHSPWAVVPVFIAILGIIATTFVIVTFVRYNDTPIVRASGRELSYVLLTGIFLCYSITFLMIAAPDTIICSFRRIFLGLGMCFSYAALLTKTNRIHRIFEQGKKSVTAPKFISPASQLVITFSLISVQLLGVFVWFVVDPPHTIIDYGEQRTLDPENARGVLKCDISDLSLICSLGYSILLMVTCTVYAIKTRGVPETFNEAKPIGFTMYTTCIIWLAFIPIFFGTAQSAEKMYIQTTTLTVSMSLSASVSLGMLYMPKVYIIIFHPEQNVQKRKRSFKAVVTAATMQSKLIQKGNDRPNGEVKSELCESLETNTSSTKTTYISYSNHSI

The assay addresses Metabotropic glutamate receptor 8 (Rattus norvegicus) (UniProt P70579). The assay can be described thus: rat mGluR8 modulators via GIRK flux, primary screen, cell-based, thallium flux, HTS (AID 488969). The following applies: HEK293 rat mGluR8, GIRK (G protein-gated inwardly rectifying potassium channel) thallium flux, FluoZin2; at 10 µM; stronger effect = higher value; submaximal glutamate (EC20) added with thallium.
The molecule `CCn1c(SCc2ccc([N+](=O)[O-])cc2)nnc1C(C)NC(=O)c1ccc(C)cc1` (stereo unspecified) gave a z-score of -0.256.
As for `COc1cc2c(cc1OC)C(COc1ccc3c(C)cc(=O)oc3c1)N(C(=O)c1ccco1)CC2` (stereo unspecified), the figure is 0.044; as for `CC(=O)c1c(N)[nH]c(-c2ccccc2)nc1=S`, 1.28.
In the case of `Cc1cc(NC(=O)CSc2nc(C3CC3)nc3sc(C)c(C)c23)no1`, the z-score is 12.4 (active).
As for `Clc1cccc(Cl)c1CSc1nnc2ccccn12`, the figure is 0.157; as for `O=c1[nH]cnc2c1sc1nc3c(c(-c4ccc(Cl)cc4)c12)CCC3`, -0.722.
In turn, `CN(C)CCCNc1oc(-c2cccc(Cl)c2)nc1C#N` gave a z-score of -0.825.
As for `COc1ccccc1NC(=O)c1ccc(S(=O)(=O)N2CCCC2)cc1`, the figure is 3.99 (active); as for `COC(=O)c1cc2ccccc2c(-c2c(O)ccc3ccccc23)c1O`, 0.0387; as for `Cc1ccc([N+](=O)[O-])cc1NC(=S)NC(=O)CC(C)(C)C`, 0.834.
As for `O=C(Nc1ccncc1)c1ccc2c(c1)C(=O)N(C1CCCCC1)C2=O`, the figure is 6.89 (active).
`Cc1ccc(NC(=O)C(NC2CCCc3ccccc32)c2ccccc2)c([N+](=O)[O-])c1` (stereo unspecified) registered a z-score of 2.09.
As for `Cc1ccc2nc3ccc(N4CCCCCCC4)nn3c(=O)c2c1`, the figure is -0.682; as for `CCN(CC)S(=O)(=O)c1ccc(C(=O)NCc2n[nH]c(=S)n2-c2ccccc2OC)cc1`, -0.0139.
Turning to `Cc1ccc(-n2c(=S)[nH]c3c(oc4ccccc43)c2=O)cc1`, the z-score turned out to be 0.618.
As for `CCn1c(-c2cc(-c3cc(OC)ccc3OC)nc3ccccc23)n[nH]c1=S`, the figure is 0.132; as for `O=C(N/N=C/C=C/c1ccc2c(c1)OCO2)c1ccc([N+](=O)[O-])cc1`, 0.0517.
The molecule `Cn1ncc(C#N)c1NC(=O)c1cc(-c2ccccc2Cl)on1` yielded a z-score of 0.559.
`Cc1nc2cc(-c3cccs3)[nH]n2c(=O)c1C` returned a z-score of -0.15.
The molecule `C=CCN1C(=O)C(CC(=O)Nc2ccccc2)SC1=Nc1c(C)n(C)n(-c2ccccc2)c1=O` (stereo unspecified) returned a z-score of 1.07.
As for `CC1CCCCN1C(=O)NC12CC3CC(CC(C3)C1)C2` (stereo unspecified), the figure is -0.518; as for `COc1ccc(/C=N\N=C2/SC(CC(=O)O)C(=O)N2c2ccc(O)cc2)cc1OC` (stereo unspecified), -0.0449; as for `CCNCCOC(c1ccccc1)c1ccccc1`, 0.455.
Molecule `CCCC(=O)Nc1cc(=O)n(C)c(=O)n1C` displayed a z-score of -0.309.
With `CN(CC(=O)NC(=O)NCc1ccccc1)Cc1ccc(Cl)cc1` the figure was -0.334; with `Cc1ccc(S(=O)(=O)NCC(C)NS(=O)(=O)c2ccc(C)cc2)cc1` (stereo unspecified), 2.8.
In turn, `CC(=O)N1c2c(ccc3ccccc23)C(C)CC12CCCCC2` (stereo unspecified) gave a z-score of -0.635.
`CC(OC(=O)CCCN1C(=O)c2ccccc2C1=O)C(=O)Nc1ncc(Cl)cc1Cl` (stereo unspecified): the z-score is 2.08.
`CC(C)CNC(=S)NNC(=O)c1ccc(OC(F)F)cc1` gave a z-score of -0.0885.
The molecule `Cn1c(C(C(=O)NCC2CCCO2)N(C(=O)Cn2nnc3ccccc32)C2CCCCC2)nc2ccccc21` (stereo unspecified) registered a z-score of -0.0111.
With `O=C1c2cccc3cccc(c23)C(=O)N1OS(=O)(=O)c1ccc(Cl)cc1` the figure was 0.123; with `Cc1ccccc1OCCCC(=O)Nc1ccc2c(c1)OCO2`, 0.157; with `CCOC(=O)C1CCN(C(=O)CSc2nnc(-c3ccco3)n2-c2ccccc2)CC1`, -0.369.
The molecule `C/C(CC(=O)Nc1ccccn1)=N\NC(=O)c1ccc2ccccc2c1` returned a z-score of -0.53.
With `Oc1c(N=Nc2ccccn2)ccc2ccccc12` the figure was 13.6 (active); with `O=C(CSc1ccccc1Cl)NC1CCCc2ccccc21` (stereo unspecified), -0.386.
`C=C(C)Cn1c(=S)[nH]c2ccccc2c1=O`: the z-score is -0.0946.
For the molecule `CC(C)C(=O)NCCSc1c[nH]c2ccccc12`, the z-score was -0.143.
With `CC1=NN(C(=O)COc2ccccc2C)C(O)(c2ccc(Cl)cc2)C1` (stereo unspecified) the figure was -0.867; with `O=C1NC(=Nc2ccccc2)S/C1=C\C=C\c1ccco1`, 0.075.
As for `CC(C)(C)NC(=O)C(=O)NNC(=O)c1ccccc1`, the figure is 1.57.
With `CCCCOc1ccc(-c2nnn(CC(=O)NCc3ccco3)n2)cc1` the figure was 2.02.
On to `CCOC(=O)c1c(-c2ccc(OC)cc2)nc2nonc2c1N`, for which the z-score stood at 0.0715.
With `Cc1ccccc1NC(=O)C(C#N)Cc1cccnc1` (stereo unspecified) the figure was 2.26; with `S=C(Nc1ccccc1)Nc1cc(Cl)ccc1Oc1ccccc1`, 3.43 (active); with `N#Cc1cc2c(nc1SCC(N)=O)CCCCC2`, -0.0763.
Molecule `CNS(=O)(=O)c1cc(C(=O)NCc2ccco2)ccc1Cl` yielded a z-score of 0.119.
As for `Cn1c(-c2ccccc2O)cc2ccccc21`, the figure is 0.085.
In the case of `COc1ccc(Nc2nc(C)cc(C)c2C#N)cc1`, the z-score was 0.405.
With `CN(C)S(=O)(=O)c1cccc(NC(=S)N/N=C/C(c2ccccc2)c2ccccc2)c1` the figure was 0.384; with `Oc1c(Cl)cc(Cl)cc1C=Nc1ccccc1N1CCCC1`, 0.0524; with `CCOc1ccc2nc(NC(=O)c3ccoc3C)sc2c1`, -0.855.
As for `Cc1ccc(NC(=O)c2c(Cl)n(C)c3ccccc23)cc1`, the figure is -0.377; as for `C=CCNC(=O)COc1ccc(Br)cc1Cl`, 0.0502; as for `Cn1c(SCc2cccc3ccccc23)nnc1-c1ccco1`, 2.15.
Consider `S=C(NCc1ccccc1)NCc1cccc(CNC(=S)NCc2ccccc2)c1`, for which the z-score amounted to 2.84.
In the case of `O=C(Cc1ccccc1)Nc1ccc(N2CCOCC2)cc1N1CCOCC1`, the z-score is -0.544.
With `O=C(CSc1ncnc2c1cnn2-c1ccc(F)cc1)NCc1ccc2c(c1)OCO2` the figure was 0.54.
On to `Cc1cccc(NC(=O)c2ccccc2Br)n1`, for which the z-score is 0.0402.
With `c1ccc(Oc2cccc(CN3CCCCC3)c2)cc1` the figure was -0.282.
Take `Cc1cc(C)nc(/N=C(\N)Nc2cccc([N+](=O)[O-])c2)n1`: the z-score is -1.04.
With `O=C(CC(=O)Nc1ccccn1)Nc1ccccn1` the figure was 4.08 (active); with `CCc1nnc(NC(=O)CSc2nnc(-c3cccnc3)n2CCc2ccccc2)s1`, 0.167; with `CC(C)CNC(=O)c1ccccc1NC(=O)Nc1ccccc1`, 0.337.
As for `CCn1c(C)cc(/C=C2/SC(=S)NC2=O)c1C`, the figure is 0.271; as for `CCCCOc1ccc(C(=O)OC2CC(C)N(C)CC2C)cc1` (stereo unspecified), 3.48 (active); as for `CC12CCC(C(=O)N(NC(=O)c3ccccc3Cl)C1=O)C2(C)C` (stereo unspecified), 0.00342.
`CCn1cc(CNC(=O)/C=C/c2ccc([N+](=O)[O-])cc2)c(C)n1` gave a z-score of -0.204.
As for `CC(CN1CCOCC1)OC(=O)C(C)(c1ccccc1)c1ccccc1` (stereo unspecified), the figure is 0.383; as for `Nc1nnnn1/N=C/c1ccccc1OCc1ccccc1`, -0.208.
With `O=C(CSC1=Nc2ccccc2C2=NC(c3ccccc3)C(=O)N12)NC1CCCCC1` (stereo unspecified) the figure was -0.816.
